# From the supplement of paper PMC6897291
# Where a name gives a salt, the structure may show the parent alone.
# How the values were obtained:
# U-2932 [1] = experiment: growth inhibition by drug alone (1 - RLU/untreated control) (fraction); higher = stronger inhibition; conditions: 177Lu-lilotomab satetraxetan 0 ug/ml
# Method in brief: (§1)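 A radiolabelled anti-CD37 antibody conjugate (~600 MBq/mg) was applied for 18 h at 0.5 µg/ml to RIVA and 1 µg/ml to U-2932 cells, with untreated cells run alongside. All cells were washed and seeded at 3,000 cells/well onto library-printed plates at 10/100 nM (RIVA) or 10/1,000 nM (U-2932). Growth inhibition was based on RealTime-Glo luminescence compared with untreated no-drug wells. Daily reads began on day 3 after 1 h at 37°C, with each value being 1 − RLU/mean of the 48 such wells on that plate.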
# RIVA [2] = experiment: as above; conditions: 177Lu-lilotomab satetraxetan 0 ug/ml
# Method in brief: as §1
# U-2932 [3] = experiment: growth inhibition by drug plus 177Lu-lilotomab satetraxetan (1 - RLU/untreated control) (fraction); higher = stronger inhibition; conditions: 177Lu-lilotomab satetraxetan 1 ug/ml
# Method in brief: as §1
# RIVA [4] = experiment: as above; conditions: 177Lu-lilotomab satetraxetan 0.5 ug/ml
# Method in brief: as §1
SMILES,"growth inhibition by drug alone (U-2932 [1]; 10 nM, time (day): 3)","growth inhibition by drug alone (U-2932 [1]; 10 nM, time (day): 4)","growth inhibition by drug alone (U-2932 [1]; 10 nM, time (day): 5)","growth inhibition by drug alone (U-2932 [1]; 10 nM, time (day): 6)","growth inhibition by drug alone (U-2932 [1]; 1000 nM, time (day): 3)","growth inhibition by drug alone (U-2932 [1]; 1000 nM, time (day): 4)","growth inhibition by drug alone (U-2932 [1]; 1000 nM, time (day): 5)","growth inhibition by drug alone (U-2932 [1]; 1000 nM, time (day): 6)","growth inhibition by drug alone (RIVA [2]; 10 nM, time (day): 3)","growth inhibition by drug alone (RIVA [2]; 10 nM, time (day): 4)","growth inhibition by drug alone (RIVA [2]; 10 nM, time (day): 5)","growth inhibition by drug alone (RIVA [2]; 10 nM, time (day): 6)","growth inhibition by drug alone (RIVA [2]; 100 nM, time (day): 3)","growth inhibition by drug alone (RIVA [2]; 100 nM, time (day): 4)","growth inhibition by drug alone (RIVA [2]; 100 nM, time (day): 5)","growth inhibition by drug alone (RIVA [2]; 100 nM, time (day): 6)","growth inhibition by drug plus 177Lu-lilotomab satetraxetan (U-2932 [3]; 10 nM, time (day): 3)","growth inhibition by drug plus 177Lu-lilotomab satetraxetan (U-2932 [3]; 10 nM, time (day): 4)","growth inhibition by drug plus 177Lu-lilotomab satetraxetan (U-2932 [3]; 10 nM, time (day): 5)","growth inhibition by drug plus 177Lu-lilotomab satetraxetan (U-2932 [3]; 10 nM, time (day): 6)","growth inhibition by drug plus 177Lu-lilotomab satetraxetan (U-2932 [3]; 1000 nM, time (day): 3)","growth inhibition by drug plus 177Lu-lilotomab satetraxetan (U-2932 [3]; 1000 nM, time (day): 4)","growth inhibition by drug plus 177Lu-lilotomab satetraxetan (U-2932 [3]; 1000 nM, time (day): 5)","growth inhibition by drug plus 177Lu-lilotomab satetraxetan (U-2932 [3]; 1000 nM, time (day): 6)","growth inhibition by drug plus 177Lu-lilotomab satetraxetan (RIVA [4]; 10 nM, time (day): 3)","growth inhibition by drug plus 177Lu-lilotomab satetraxetan (RIVA [4]; 10 nM, time (day): 4)","growth inhibition by drug plus 177Lu-lilotomab satetraxetan (RIVA [4]; 10 nM, time (day): 5)","growth inhibition by drug plus 177Lu-lilotomab satetraxetan (RIVA [4]; 10 nM, time (day): 6)","growth inhibition by drug plus 177Lu-lilotomab satetraxetan (RIVA [4]; 100 nM, time (day): 3)","growth inhibition by drug plus 177Lu-lilotomab satetraxetan (RIVA [4]; 100 nM, time (day): 4)","growth inhibition by drug plus 177Lu-lilotomab satetraxetan (RIVA [4]; 100 nM, time (day): 5)","growth inhibition by drug plus 177Lu-lilotomab satetraxetan (RIVA [4]; 100 nM, time (day): 6)"
O=C(O)CCCc1ccccc1 [4-Phenylbutyrate],0.0701,0.0509,0.00363,-0.192,0.0343,0.0446,-0.0113,-0.154,-0.0798,-0.0476,-0.148,-0.516,-0.401,-0.277,-0.308,-0.483,0.0355,0.105,0.141,0.163,0.0377,0.0642,0.124,0.195,0.43,0.538,0.547,0.56,0.419,0.5,0.507,0.511
C[C@]12CC[C@H](O)CC1=CC[C@@H]1[C@@H]2CC[C@]2(C)C(c3cccnc3)=CC[C@@H]12 [Abiraterone (CB-7598)],0.158,0.102,-0.102,-0.0433,0.0352,-0.0224,-0.154,-0.164,-0.0346,-0.0301,-0.224,-0.618,-0.373,-0.274,-0.381,-0.72,0.0329,0.0754,0.164,0.196,-0.00601,0.0151,0.0665,0.163,0.487,0.574,0.591,0.595,0.305,0.41,0.407,0.425
C=CC(=O)Nc1cccc(Oc2nc(Nc3ccc(N4CCN(C)CC4)cc3OC)ncc2Cl)c1,-0.0921,-0.0614,-0.0383,0.12,0.122,0.0694,0.0278,0.0218,-0.189,-0.196,-0.216,-0.258,-0.151,-0.238,-0.251,-0.328,-0.102,-0.073,-0.0211,0.138,0.163,0.104,0.0972,0.216,0.397,0.494,0.517,0.516,0.215,0.265,0.299,0.321
CCCC(CCC)C(=O)O [Valproic acid sodium salt (Sodium valproate)],0.135,0.0829,-0.0268,-0.0189,-0.0134,0.0276,-0.0122,-0.131,-0.0545,-0.0344,-0.0932,-0.3,0.0331,0.00236,-0.00506,-0.0995,0.0169,0.0448,0.0823,0.106,-0.06,0.0571,0.0167,0.0659,0.442,0.551,0.566,0.583,0.469,0.539,0.543,0.523
CC(C)c1onc(-c2c(Cl)cccc2Cl)c1COc1ccc(/C=C/c2cccc(C(=O)O)c2)c(Cl)c1,0.0964,0.0881,0.0536,0.0511,-0.008,0.0242,-0.0241,-0.208,0.157,0.0681,0.0301,-0.185,0.0922,0.0619,0.0293,-0.0245,0.0329,0.0686,0.0726,0.0791,-0.0283,0.0526,0.0247,0.0113,0.473,0.542,0.562,0.583,0.522,0.552,0.554,0.538
CS(=O)(=O)c1ccc(C(=O)Nc2ccc(Cl)c(-c3ccccn3)c2)c(Cl)c1 [Vismodegib (GDC-0449)],0.11,0.072,-0.091,-0.101,0.0775,0.075,0.0248,0.00134,0.089,0.121,0.101,-0.0572,-0.253,-0.16,-0.186,-0.299,0.055,0.116,0.202,0.219,0.117,0.138,0.194,0.297,0.631,0.647,0.682,0.672,0.538,0.568,0.591,0.608
Cc1nn(-c2ccccc2)c(C)c1C=NN1CCN(Cc2ccccc2)CC1,0.0133,0.025,0.0751,0.189,-0.168,-0.0669,-0.0956,-0.16,-0.144,-0.164,-0.201,-0.467,-0.163,-0.151,-0.201,-0.307,-0.0548,-0.0219,0.00875,0.104,-0.251,-0.05,-0.0247,-0.0474,0.275,0.414,0.437,0.459,0.295,0.4,0.397,0.389
